Experimental data reported in PubChem BioAssay AID2669 (National Center for Advancing Translational Sciences (NCATS), 2010).
Several values for one entry are separate records, joined by “and”; a condition that tells them apart may be missing. Equal entries are not always repeated. Inconclusive results are not listed. A call without a number means that no potency is given here. Activity calls are given as the source filed them. The call rests on the fitted dose curve; in most records, active means well fitted inhibition curve with a large enough effect; inconclusive means small, poorly fitted or top-dose-only effect, or effect the other way; inactive means flat fitted curve, though single readings scatter.

experiment: qHTS Assay Multiplex Screening to Identify Dual Action Probes in a Cell Model of Huntington: Cytoprotection (Protease relase); conditions: PC12 HttQ103 cells, Cytotox-Glo protease release, 40 h; series mostly up to 46.1 µM
Method in brief: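 Cytotox-Glo luminescence of released protease served as the cytoprotection readout. Compounds were added alongside 100 nM final tebufenozide to PC12 cells carrying ecdysone-inducible GFP-tagged HTT exon 1 with 103 glutamines.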

SMILES | Potency
O=Nc1c(-c2c(O)[nH]c3ccccc23)[nH]c2ccccc12 | 631 nM (active) and 1.41 µM (active)
COc1ccc(C2=Nc3cc(C)ccc3OC2)cc1 | 11.2 µM (active)
O=C(O)c1cc(=O)c2ccc(Cl)cc2[nH]1 | inactive
COc1cccc(-c2csc3ncnc(Sc4nnnn4C)c23)c1 | 7.08 µM (active)
Cn1nnnc1Sc1ncnc2scc(-c3ccccc3S(C)(=O)=O)c12 | inactive
COc1ccc(C)cc1NC(=O)C(Sc1nnnn1C)c1ccccc1 (configuration not stated) | inactive
CCC(=O)OCCCCCCOc1ccc(C(=O)O)cc1 | 0.891 µM (active)
COc1ccc(-c2[nH]ncc2-c2ccc3c(c2)OCCO3)c(O)c1 | 15.8 µM (active)
Cn1nnnc1Sc1ncnc2scc(-c3cccc(F)c3)c12 | 11.2 µM (active)
Cn1c(C(=O)N2CCN(c3ccc(Cl)cc3)CC2)cc2c(=O)[nH]c3ccccc3c21 | inactive
CC(=O)Oc1cccc(C(=O)O)c1OC(C)=O | inactive
O=[N+]([O-])c1ccc(O)c2ncccc12 | 22.4 µM (active)
CN1C(=O)C2(c3ccccc31)C1CCCC=C1C(C#N)=C(N)C2(C#N)C#N (configuration not stated) | inactive
CCc1nc(SCC(=O)Nc2nc3c(s2)CCCC3)c2ccccc2n1 | inactive
COC(=O)C(O)(CC(=O)Nc1ccc(OC(F)(F)F)cc1)C(F)(F)F (configuration not stated) | inactive
Cn1nnnc1Sc1ncnc2scc(-c3cnc(N)nc3)c12 | 11.2 µM (active)
C#CCN(C)CCCOc1ccc(Cl)cc1Cl | inactive
Cn1nnnc1Sc1ncnc2scc(-c3ccc(S(C)(=O)=O)cc3)c12 | 11.2 µM (active)
O=C(Nc1ccccc1)C1=C(O)CC(c2ccco2)CC1=Nc1ccccc1 (configuration not stated) | inactive
CCc1nc(SCC(=O)N2CCCC2)c2ccccc2n1 | inactive
CC(=O)Nc1ccc(S(=O)(=O)N2CCSC2c2ccccc2)cc1 (configuration not stated) | inactive
O=C(Nc1nc(-c2ccc(-c3ccccc3)cc2)cs1)C1CCCO1 (configuration not stated) | 11.2 µM (active)
